Inconclusive results are not listed. The source made the active and inactive calls. Unless noted, calls come from the whole dose curve; as a rule, active = well fitted curve in the direction sought with a large enough effect in the repeat runs; inconclusive = weak or mixed curves; inactive = no such curve, though single readings can be large; an effect the other way counts as inactive or inconclusive.
Experiments:
[1] = qHTS assay to identify small molecule antagonists of the estrogen related receptor (ERR) signaling pathway from Tox21 library - cell viability counter screen (AID 1224834); note: nearly all actives have a fitted effect of over 30% in size
How it was run: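 Fluorescence from CellTiter-Fluor gives the viability read-out, taken 30 min after reagent addition. Before that, ERR cells seeded 6 h earlier were incubated with compounds for 17.5 h at 37 C.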

[2] = target: Luciferin 4-monooxygenase (Photinus pyralis) (UniProt P08659); assay: qHTS assay to identify small molecule inhibitors of firefly luciferase (AID 1224835); note: nearly all actives have a fitted effect of over 25% in size
How it was run: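 Biochemical qHTS: compounds run as interplate titrations against purified firefly enzyme, with D-luciferin and ATP each at its KM concentration. Light output recorded by CCD imaging.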

[3] = qHTS assay to identify small molecule agonists of the constitutive androstane receptor (CAR) signaling pathway - cell viability counter screen (AID 1224836); note: nearly all actives have a fitted effect of over 45% in size
How it was run: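 Counter screen multiplexed with the CAR reporter readout: HepG2 cells co-transfected with hCAR and the CYP2B6-2.2kb construct receive a 15-concentration compound series and 0.75 uM PK11195 (final), then CellTiter-Fluor fluorescence is read after 23 h.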

[4] = qHTS assay to identify small molecule antagonists of the constitutive androstane receptor (CAR) signaling pathway - cell viability counter screen (AID 1224837); note: nearly all actives have a fitted effect of over 45% in size
How it was run: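 HepG2-CYP2B6-hCAR cells, 2500/well, 4 hr pre-incubation; compound titration, 15 conc.; CITCO 50 nM final; 23 hr, 37 C/5% CO2; CellTiter-Fluor, fluorescence intensity.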

[5] = target: Nuclear receptor subfamily 1 group I member 3 (Homo sapiens) (UniProt Q14994); assay: qHTS assay to identify small molecule antagonists of the constitutive androstane receptor (CAR) signaling pathway (AID 1224838);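 note: HepG2 cells stably expressing hCAR with CYP2B6 luciferase reporter stimulated by CITCO; nearly all actives have a fitted effect of over 40% in size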
How it was run: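 HepG2-CYP2B6-hCAR cells; 4 h pre-incubation; cpd (15 conc) + CITCO 50 nM final; 24 h, 37 C/5% CO2; ONE-Glo, luminescence.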

[6] = target: Nuclear receptor subfamily 1 group I member 3 (Homo sapiens) (UniProt Q14994); assay: qHTS assay to identify small molecule agonists of the constitutive androstane receptor (CAR) signaling pathway (AID 1224839); note: nearly all actives have a fitted effect of over 15% in size
How it was run: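 A 15-concentration quantitative screen uses HepG2 cells co-transfected stably with human CAR and CYP2B6-2.2kb reporter. Treatment lasts 24 h with 0.75 uM PK11195 final present; ONE-Glo luminescence is the signal.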

[7] = qHTS assay to identify small molecule antagonists of the estrogen related receptor signaling pathway with the pleiotropic PPARgamma coactivator (PGC) from Tox21 10K library - cell viability counter screen (AID 1224840; active = well fitted cell-killing curve with a large enough effect in the repeat runs, not every such curve was filed as active; note: nearly all actives have a fitted effect of over 40% in size)
How it was run: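 PGC/ERR cells, 2,000/well; 6 h pre-incubation 37 C/5% CO2; cpd in DMSO via pin tool; 17.5 h 37 C; CellTiter-Fluor, 30 min; fluorescence.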

[8] = qHTS assay to identify small molecule agonists of the hypoxia (HIF-1) signaling pathway - cell viability counter screen (AID 1224844; calls by dose curve; note: nearly all actives have a fitted effect of over 50% in size)
How it was run: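 ME-180 HRE-bla cells, 2,000/well, 0.5% dialyzed FBS; 5 hr settle, 17 hr compound at 37C/5% CO2; CCF4-AM reporter read first, then CellTiter-Glo luminescence after 30 min RT.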

[9] = qHTS assay to identify small molecule agonists of H2AX (AID 1224845; active = well fitted activation curve with a large enough effect in the signal ratio in the repeat runs, not every such curve was filed as active; the % refers to the signal ratio)
How it was run: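 Wild-type CHO-K1 cells, plated overnight, exposed 3hr at 37C to 15 concentrations (0.76% DMSO final). Lysed, then HTRF anti-pH2AX (S139) cryptate and anti-H2AX-d2 antibodies, 24 hr room temperature; 665/620 nm emission read.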

[10] = qHTS assay to identify small molecule agonists of the hypoxia (HIF-1) signaling pathway (AID 1224846; active = well fitted activation curve with a large enough effect in the signal ratio in the repeat runs, not every such curve was filed as active; the % refers to the signal ratio)
How it was run: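 Cell line: CellSensor HRE-bla ME-180; 2,000 cells/well; 0.5% dialyzed FBS; 5 h preincubation; DMSO compound pin transfer; 17 h, 37C, 5% CO2; CCF4-AM added; bla FRET signal scored for activation.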

[11] = qHTS assay to identify small molecule agonists of H2AX - cell viability counter screen (AID 1224847; calls by dose curve; note: top concentration of the series differs between compounds; nearly all actives have a fitted effect of over 30% in size)
How it was run: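 We seed wild-type CHO-K1 cells overnight, treat them for 3 hr at 37C with compounds in 15-concentration series, and quantify remaining viability by CellTiter-Glo luminescence.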

[12] = qHTS RealTime-Glo MT Cell Viability Assay in HepG2 cells - 24 hour (AID 1224867); note: nearly all actives have a fitted effect of over 50% in size
How it was run: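 HepG2 suspension premixed with RealTime-Glo reagents is plated at 600 cells per well and left 5 h at 37 C/5% CO2. Compounds in DMSO then go in, and bioluminescence reflecting viable cell number is recorded over 40 h.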

[13] = qHTS RealTime-Glo MT Cell Viability Assay in HEK293 cells - 32 hour (AID 1224868); note: top concentration of the series differs between compounds; nearly all actives have a fitted effect of over 50% in size
How it was run: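 Reads taken at 0, 8, 16, 24, 32 and 40 h from the same wells. HEK293 cells (600/well) carried RealTime-Glo reagents from seeding, with compound added after a 5 h settle at 37 C.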

[14] = A CellTox Green Cytotoxicity Assay to monitor cytotoxicity in HEK293 cells - 0 hour (AID 1224869); note: nearly all actives have a fitted effect of over 50% in size
How it was run: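 Nonlytic real-time cytotoxicity: HEK293 + CellTox Green reagent plated, 5 h preincubation, pintool compound addition (23 nL in DMSO), 37 C for 40 h, fluorescence measured at successive time points.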

[15] = qHTS RealTime-Glo MT Cell Viability Assay in HepG2 cells - 40 hour (AID 1224870); note: nearly all actives have a fitted effect of over 50% in size
How it was run: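 HepG2 cells (600/well) mixed with RealTime-Glo MT reagent, settled 5 h at 37 C/5% CO2 before compound addition. Nonlytic NanoLuc luminescence from viable-cell prosubstrate reduction read repeatedly during 40 h treatment at 37 C.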

[16] = qHTS assay to identify small molecule antagonists of the estrogen related receptor signaling pathway with the pleiotropic PPARgamma coactivator (PGC) from Tox21 10K library (AID 1224841; call rule not given here)
How it was run: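 PGC/ERR cell line, 2,000 cells/well; 6 h pre-incubation 37 C/5% CO2; compounds (DMSO) pinned in; 18 h, 37 C; One-Glo, 30 min RT; luminescence.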

[17] = qHTS assay to identify small molecule agonists of the estrogen related receptor signaling pathway with the pleiotropic PPARgamma coactivator (PGC) from Tox21 10K library (AID 1224842); note: nearly all actives have a fitted effect of over 15% in size
How it was run: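 PGC/ERR reporter cell line, 2,000 cells per well, incubated 6 h at 37 C before 23 nL compound in DMSO was added. After 18 h at 37 C, One-Glo luminescence read following 30 min at room temperature.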

[18] = qHTS assay to identify small molecule antagonists of the estrogen related receptor (ERR) signaling pathway from Tox21 library (AID 1224848); note: nearly all actives have a fitted effect of over 50% in size
How it was run: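 ERR reporter cell line (from NTP) seeded 2,000 cells/well, rested 6 h at 37 C/5% CO2, then pin-dosed with compounds in DMSO. After 18 h at 37 C, ONE-Glo added; luminescence read after 30 min at room temperature.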

[19] = qHTS assay to identify small molecule agonists of the estrogen related receptor (ERR) signaling pathway from Tox21 library (AID 1224849; calls by dose curve; note: nearly all actives have a fitted effect of over 15% in size); settings: ERR reporter cell line, ONE-Glo luciferase, 18 h
How it was run: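 ERR cells, 6 h pre-incubation 37 C/5% CO2; cpd in DMSO pinned; 18 h 37 C; ONE-Glo added, 30 min RT; luminescence read. Agonist mode, qHTS.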

[20] = target: Thyrotropin receptor (Homo sapiens) (UniProt P16473); assay: qHTS assay to identify small molecule agonists of the thyroid stimulating hormone receptor (TSHR) signaling pathway (AID 1224843; calls by dose curve; note: nearly all actives have a fitted effect of over 45% in size)
How it was run: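 TSHR-HEK293 cells in agonist mode, 30 min room-temperature step, then cAMP measured by competitive HTRF (cAMP-d2 with anti-cAMP cryptate) after 1 h at room temperature. Tested at 15 concentrations in triplicate.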
% is set by controls: 0 for no effect and ±100 for the full control effect.

Chain of Nuclear receptor subfamily 1 group I member 3 (Homo sapiens) (Q14994 whole entry, looked up): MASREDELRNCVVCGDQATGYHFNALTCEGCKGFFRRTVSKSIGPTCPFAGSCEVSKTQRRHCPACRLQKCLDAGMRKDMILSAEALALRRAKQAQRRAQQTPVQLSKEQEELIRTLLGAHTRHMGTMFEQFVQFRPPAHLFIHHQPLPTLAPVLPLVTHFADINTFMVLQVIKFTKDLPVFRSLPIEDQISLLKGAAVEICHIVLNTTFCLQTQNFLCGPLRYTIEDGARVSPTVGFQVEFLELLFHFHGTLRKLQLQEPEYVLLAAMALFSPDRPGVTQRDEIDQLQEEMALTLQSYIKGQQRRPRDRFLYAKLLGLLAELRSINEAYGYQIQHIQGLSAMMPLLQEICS
Chain of Luciferin 4-monooxygenase (Photinus pyralis) (P08659 whole entry, looked up): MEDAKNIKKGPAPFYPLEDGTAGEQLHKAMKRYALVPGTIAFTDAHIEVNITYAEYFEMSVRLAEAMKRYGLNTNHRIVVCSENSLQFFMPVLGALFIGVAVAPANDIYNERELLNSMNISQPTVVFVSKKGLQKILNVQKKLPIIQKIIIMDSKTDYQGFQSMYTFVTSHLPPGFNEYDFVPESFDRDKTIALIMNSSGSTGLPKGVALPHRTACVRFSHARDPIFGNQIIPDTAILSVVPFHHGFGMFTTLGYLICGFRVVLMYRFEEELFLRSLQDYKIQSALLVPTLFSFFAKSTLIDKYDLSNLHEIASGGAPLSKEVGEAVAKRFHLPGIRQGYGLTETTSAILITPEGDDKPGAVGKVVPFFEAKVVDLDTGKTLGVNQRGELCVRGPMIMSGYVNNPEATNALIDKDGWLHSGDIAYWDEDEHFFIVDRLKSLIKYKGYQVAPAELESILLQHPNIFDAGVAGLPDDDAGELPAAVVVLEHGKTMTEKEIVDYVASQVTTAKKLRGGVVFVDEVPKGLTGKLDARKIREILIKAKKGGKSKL
Chain of Thyrotropin receptor (Homo sapiens) (P16473 whole entry, looked up): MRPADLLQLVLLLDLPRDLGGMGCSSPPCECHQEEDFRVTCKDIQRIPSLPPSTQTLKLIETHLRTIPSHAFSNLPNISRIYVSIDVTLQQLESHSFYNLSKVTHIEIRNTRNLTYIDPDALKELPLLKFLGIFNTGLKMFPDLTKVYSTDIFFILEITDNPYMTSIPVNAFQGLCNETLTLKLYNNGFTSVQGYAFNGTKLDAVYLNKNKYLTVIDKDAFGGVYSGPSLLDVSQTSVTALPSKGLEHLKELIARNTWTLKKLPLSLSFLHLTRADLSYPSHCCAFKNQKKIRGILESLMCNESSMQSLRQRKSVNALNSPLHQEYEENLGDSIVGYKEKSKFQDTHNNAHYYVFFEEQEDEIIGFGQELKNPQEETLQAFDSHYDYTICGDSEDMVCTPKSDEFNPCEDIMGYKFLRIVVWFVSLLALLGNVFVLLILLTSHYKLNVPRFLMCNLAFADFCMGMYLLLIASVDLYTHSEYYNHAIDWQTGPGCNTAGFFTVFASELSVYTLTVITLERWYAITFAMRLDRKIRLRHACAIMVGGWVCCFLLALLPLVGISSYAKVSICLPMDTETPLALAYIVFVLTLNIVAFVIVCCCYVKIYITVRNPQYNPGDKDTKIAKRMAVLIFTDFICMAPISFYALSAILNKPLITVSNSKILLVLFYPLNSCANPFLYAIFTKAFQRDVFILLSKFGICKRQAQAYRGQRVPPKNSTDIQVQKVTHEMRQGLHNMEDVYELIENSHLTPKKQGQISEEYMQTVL

CCc1cnc(C2=NC(C)(C(C)C)C(=O)N2)c(C(=O)O)c1 (stereo not drawn)
inactive: Potency [1] | Potency [2] | Potency [3] | Potency [4] | Potency [5] | Potency [6] | Potency [7] | Potency [8] | Potency [9] | outcome [10] | Potency [11] | Potency [12] | Potency [13] | Potency [14] | Potency [15]

O=C([O-])c1ccccn1.O=C([O-])c1ccccn1.O=C([O-])c1ccccn1.[Cr+3]
inactive: Potency [1] | Potency [2] | Potency [3] | Potency [4] | Potency [5] | Potency [6] | Potency [7] | Potency [9] | outcome [10] | Potency [11] | Potency [12] | Potency [13] | Potency [14] | Potency [15]

CC(C)(C#N)C(C)(C)C#N
inactive: Potency [1] | Potency [2] | Potency [3] | Potency [4] | Potency [5] | Potency [6] | Potency [7] | Potency [16] | Potency [17] | Potency [8] | Potency [9] | outcome [10] | Potency [11] | Potency [18] | activity change, positive = activation ([19]; at 92.4 µM (top of the series)) -14.1% | Potency [12] | Potency [13] | Potency [14] | Potency [15]

CCCCCCCCCCCCN(C)C
inactive: Potency [1] | Potency [2] | Potency [3] | Potency [4] | Potency [5] | Potency [6] | Potency [7] | Potency [16] | Potency [17] | Potency [20] | Potency [8] | Potency [9] | outcome [10] | Potency [11] | Potency [18] | activity change, positive = activation ([19]; at 92.4 µM (top of the series)) 3.27% | Potency [12] | Potency [13] | Potency [15]

Cc1nnc(-c2ccccc2)c(=O)n1N
inactive: Potency [1] | Potency [2] | Potency [3] | Potency [4] | Potency [5] | Potency [6] | Potency [20] | Potency [8] | Potency [9] | outcome [10] | Potency [11] | Potency [12] | Potency [13] | Potency [15]

CCNC(=O)NC(=O)/C(C#N)=N/OC
inactive: Potency [1] | Potency [2] | Potency [3] | Potency [4] | Potency [5] | Potency [6] | Potency [7] | Potency [16] | Potency [17] | Potency [8] | Potency [9] | outcome [10] | Potency [11] | Potency [18] | activity change, positive = activation ([19]; at 92.4 µM (top of the series)) -6.66% | Potency [13] | Potency [14] | Potency [15]

C[C@]12CC[C@H]3[C@@H](CCC4=CC(=O)CC[C@@H]43)[C@@H]1CC[C@@H]2OC(=O)CCc1ccccc1
inactive: Potency [1] | Potency [2] | Potency [3] | Potency [4] | Potency [5] | Potency [6] | Potency [7] | Potency [16] | Potency [17] | Potency [20] | Potency [8] | Potency [9] | outcome [10] | Potency [18] | activity change, positive = activation ([19]; at 42.5 µM (top of the series)) 10.2% | Potency [12] | Potency [13] | Potency [14] | Potency [15]

C=CC(=O)OCC
inactive: Potency [1] | Potency [2] | Potency [3] | Potency [4] | Potency [5] | Potency [6] | Potency [7] | Potency [8] | Potency [9] | outcome [10] | Potency [11] | Potency [12] | Potency [13] | Potency [14] | Potency [15]

OCCSSCCO
inactive: Potency [1] | Potency [2] | Potency [3] | Potency [4] | Potency [5] | Potency [6] | Potency [7] | Potency [8] | Potency [9] | outcome [10] | Potency [11] | Potency [12] | Potency [13] | Potency [14] | Potency [15]

CC(Oc1cc(Cl)c(Cl)cc1Cl)C(=O)O (stereo not drawn)
inactive: Potency [1] | Potency [2] | Potency [3] | Potency [4] | Potency [5] | Potency [6] | Potency [7] | Potency [20] | Potency [8] | Potency [9] | outcome [10] | Potency [11] | Potency [12] | Potency [13] | Potency [15]

CC(C)CCON=O
inactive: Potency [1] | Potency [2] | Potency [3] | Potency [4] | Potency [5] | Potency [6] | Potency [7] | Potency [20] | Potency [8] | Potency [9] | outcome [10] | Potency [11] | Potency [12] | Potency [13] | Potency [15]

C=CCSSCC=C
inactive: Potency [1] | Potency [2] | Potency [3] | Potency [4] | Potency [5] | Potency [6] | outcome [10] | Potency [11] | Potency [12] | Potency [13] | Potency [14] | Potency [15]

CC[N+]1(CCOC(=O)C(O)(c2ccccc2)c2ccccc2)CCCCC1
inactive: Potency [1] | Potency [2] | Potency [3] | Potency [4] | Potency [5] | Potency [6] | Potency [20] | Potency [8] | Potency [9] | outcome [10] | Potency [11] | Potency [12] | Potency [13] | Potency [14] | Potency [15]

COc1ccc(C(O)(c2cncnc2)C2CC2)cc1 (stereo not drawn)
inactive: Potency [1] | Potency [2] | Potency [3] | Potency [4] | Potency [5] | Potency [6] | Potency [7] | Potency [16] | Potency [17] | Potency [20] | Potency [9] | outcome [10] | Potency [11] | Potency [18] | activity change, positive = activation ([19]; at 92.4 µM (top of the series)) 1.33% | Potency [12] | Potency [13] | Potency [15]

CC(C)CCCCCCCOC(=O)c1ccccc1C(=O)OCCCCCCCC(C)C
inactive: Potency [1] | Potency [2] | Potency [3] | Potency [4] | Potency [5] | Potency [6] | Potency [16] | Potency [17] | Potency [20] | Potency [8] | Potency [9] | outcome [10] | Potency [11] | Potency [18] | activity change, positive = activation ([19]; at 92.4 µM (top of the series)) 0.464% | Potency [13] | Potency [14] | Potency [15]

O=[N+]([O-])c1cc(Cl)c(Cl)cc1Cl
inactive: Potency [1] | Potency [2] | Potency [3] | Potency [4] | Potency [5] | Potency [7] | Potency [16] | Potency [17] | Potency [9] | outcome [10] | Potency [11] | Potency [18] | activity change, positive = activation ([19]; at 92.4 µM (top of the series)) 0.191% | Potency [12] | Potency [13] | Potency [14] | Potency [15]

Source: PubChem BioAssay (Tox21)
